# In paper PMC7862700, “An all-to-all approach to the identification of sequence-specific readers for epigenetic DNA modifications on cytosine”:
# Tests used:
# Assay in all cases: DAPPL (digital affinity profiling via proximity ligation, sequencing); 10 mM Tris-HCl pH 7.5, 50 mM NaCl, 1 mM DTT, 4% glycerol, room temperature, 30 min; GST-TFs on glutathione beads, 16-mer random dsDNA library, 0.1% formaldehyde crosslink after washing; high values mean tight binding
# Details in all cases: protein: recombinant; tags: N-terminal GST; dsDNA, one strand shown
# FEV = target: T1, FEV (Homo sapiens, UniProt Q99581 1-238)
# T1 sequence: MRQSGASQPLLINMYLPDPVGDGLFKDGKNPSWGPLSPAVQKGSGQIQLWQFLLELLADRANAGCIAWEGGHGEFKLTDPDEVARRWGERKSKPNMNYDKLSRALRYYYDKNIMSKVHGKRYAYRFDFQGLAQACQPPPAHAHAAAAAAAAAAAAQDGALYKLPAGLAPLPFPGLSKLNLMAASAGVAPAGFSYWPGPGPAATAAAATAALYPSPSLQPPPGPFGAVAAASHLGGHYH
# How it was run: (§1)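 GST fusions of human transcription factors were expressed in yeast and captured with glutathione beads. Once given DNA barcodes and pooled alongside a tag-only sample, they were incubated for 30 min at room temperature with 200 nmole of a random double-stranded 16-mer DNA library in Tris/NaCl/DTT/glycerol buffer, then washed, crosslinked (0.1% formaldehyde), proximity-ligated, PCR-amplified and sequenced on an Illumina NextSeq500. The binding signal of each hexamer is its read frequency for a factor divided by its frequency for the tag-only sample.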
# ETV5 = ETV5 (Homo sapiens, UniProt P41161 1-510)
# Chain of ETV5 (P41161 whole entry): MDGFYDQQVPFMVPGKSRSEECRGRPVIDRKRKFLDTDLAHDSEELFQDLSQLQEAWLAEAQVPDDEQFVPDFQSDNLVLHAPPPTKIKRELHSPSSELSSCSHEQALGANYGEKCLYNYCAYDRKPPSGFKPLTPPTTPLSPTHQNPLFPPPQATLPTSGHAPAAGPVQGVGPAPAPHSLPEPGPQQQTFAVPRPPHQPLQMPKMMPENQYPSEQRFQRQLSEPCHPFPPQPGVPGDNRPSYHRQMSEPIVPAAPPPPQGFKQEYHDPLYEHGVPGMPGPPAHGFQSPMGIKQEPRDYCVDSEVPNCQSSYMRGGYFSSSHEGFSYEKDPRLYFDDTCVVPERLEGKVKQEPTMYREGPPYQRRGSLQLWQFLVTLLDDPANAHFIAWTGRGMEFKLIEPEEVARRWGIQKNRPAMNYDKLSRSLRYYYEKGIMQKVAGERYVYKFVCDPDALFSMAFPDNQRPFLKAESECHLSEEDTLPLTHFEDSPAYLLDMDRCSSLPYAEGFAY
# How it was run: as §1
# SPIC = target: T2, SPIC (Homo sapiens, UniProt Q8N5J4 1-248)
# T2 sequence: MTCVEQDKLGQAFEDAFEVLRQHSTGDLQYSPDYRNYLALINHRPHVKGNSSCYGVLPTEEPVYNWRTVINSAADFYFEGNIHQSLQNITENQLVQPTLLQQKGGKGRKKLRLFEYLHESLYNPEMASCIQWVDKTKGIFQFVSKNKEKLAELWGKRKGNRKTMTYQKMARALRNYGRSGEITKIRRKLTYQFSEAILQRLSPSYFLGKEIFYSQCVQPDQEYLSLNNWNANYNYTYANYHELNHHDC
# How it was run: as §1
# ELF4 = ELF4 (Homo sapiens, UniProt Q99607 1-663)
# Chain of ELF4 (Q99607 whole entry): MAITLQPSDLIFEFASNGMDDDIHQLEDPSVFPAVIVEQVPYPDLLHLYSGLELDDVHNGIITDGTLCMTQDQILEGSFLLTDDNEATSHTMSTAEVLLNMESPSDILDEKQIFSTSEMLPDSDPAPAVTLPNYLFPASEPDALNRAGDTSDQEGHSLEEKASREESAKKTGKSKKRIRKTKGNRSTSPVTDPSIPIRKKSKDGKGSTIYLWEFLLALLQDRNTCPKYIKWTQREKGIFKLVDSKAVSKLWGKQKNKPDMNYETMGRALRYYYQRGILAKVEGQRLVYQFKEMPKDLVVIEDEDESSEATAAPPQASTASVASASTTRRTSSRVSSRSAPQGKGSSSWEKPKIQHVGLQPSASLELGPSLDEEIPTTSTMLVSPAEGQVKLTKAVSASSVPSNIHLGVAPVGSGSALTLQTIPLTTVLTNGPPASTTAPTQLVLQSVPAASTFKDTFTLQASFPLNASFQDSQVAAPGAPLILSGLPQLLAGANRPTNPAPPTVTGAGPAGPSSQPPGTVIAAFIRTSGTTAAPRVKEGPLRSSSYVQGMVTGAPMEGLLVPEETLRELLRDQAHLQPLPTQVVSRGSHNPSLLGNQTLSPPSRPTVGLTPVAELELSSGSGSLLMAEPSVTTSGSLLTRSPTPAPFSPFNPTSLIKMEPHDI
# How it was run: as §1
# ELK4 = target: T3, ELK4 (Homo sapiens, UniProt P28324-2 1-405)
# T3 sequence: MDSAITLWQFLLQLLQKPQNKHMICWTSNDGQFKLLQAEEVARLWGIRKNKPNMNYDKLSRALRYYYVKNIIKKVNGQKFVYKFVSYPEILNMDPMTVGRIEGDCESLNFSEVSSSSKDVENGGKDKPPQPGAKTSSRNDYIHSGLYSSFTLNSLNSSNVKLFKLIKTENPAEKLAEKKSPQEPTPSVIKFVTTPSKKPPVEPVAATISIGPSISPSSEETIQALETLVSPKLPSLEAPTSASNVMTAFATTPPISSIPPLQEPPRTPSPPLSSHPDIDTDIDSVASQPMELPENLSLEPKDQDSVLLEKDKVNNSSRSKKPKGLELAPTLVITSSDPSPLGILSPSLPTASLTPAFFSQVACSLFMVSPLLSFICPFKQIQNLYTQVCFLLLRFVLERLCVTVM
# How it was run: as §1
# ETV2 = target: T4, ETV2 (Homo sapiens, UniProt O00321 1-342)
# T4 sequence: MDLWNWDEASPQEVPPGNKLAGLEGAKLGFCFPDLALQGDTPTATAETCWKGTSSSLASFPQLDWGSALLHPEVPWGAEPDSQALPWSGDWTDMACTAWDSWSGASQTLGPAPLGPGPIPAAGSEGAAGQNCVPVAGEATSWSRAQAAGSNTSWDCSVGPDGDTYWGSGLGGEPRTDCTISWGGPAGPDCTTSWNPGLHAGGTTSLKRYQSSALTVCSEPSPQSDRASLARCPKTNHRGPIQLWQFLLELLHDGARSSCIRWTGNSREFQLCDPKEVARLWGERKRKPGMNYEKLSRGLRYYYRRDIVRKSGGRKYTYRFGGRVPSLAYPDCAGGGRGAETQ
# How it was run: as §1
# ELF3 = target: T5, ELF3 (Homo sapiens, UniProt P78545 1-371)
# T5 sequence: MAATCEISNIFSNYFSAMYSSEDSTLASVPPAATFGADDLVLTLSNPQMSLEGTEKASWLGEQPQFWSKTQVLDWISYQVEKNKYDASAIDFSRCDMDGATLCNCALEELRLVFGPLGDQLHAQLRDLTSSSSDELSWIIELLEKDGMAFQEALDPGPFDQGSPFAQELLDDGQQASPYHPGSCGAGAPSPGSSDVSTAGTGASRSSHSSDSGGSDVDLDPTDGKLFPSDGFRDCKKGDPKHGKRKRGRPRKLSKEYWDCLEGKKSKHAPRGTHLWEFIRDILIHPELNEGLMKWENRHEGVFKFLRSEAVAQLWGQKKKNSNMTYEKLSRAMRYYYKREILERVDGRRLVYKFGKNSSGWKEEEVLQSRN
# How it was run: as §1
# ETV1 = ETV1 (Homo sapiens, UniProt P50549 1-477)
# Chain of ETV1 (P50549 whole entry): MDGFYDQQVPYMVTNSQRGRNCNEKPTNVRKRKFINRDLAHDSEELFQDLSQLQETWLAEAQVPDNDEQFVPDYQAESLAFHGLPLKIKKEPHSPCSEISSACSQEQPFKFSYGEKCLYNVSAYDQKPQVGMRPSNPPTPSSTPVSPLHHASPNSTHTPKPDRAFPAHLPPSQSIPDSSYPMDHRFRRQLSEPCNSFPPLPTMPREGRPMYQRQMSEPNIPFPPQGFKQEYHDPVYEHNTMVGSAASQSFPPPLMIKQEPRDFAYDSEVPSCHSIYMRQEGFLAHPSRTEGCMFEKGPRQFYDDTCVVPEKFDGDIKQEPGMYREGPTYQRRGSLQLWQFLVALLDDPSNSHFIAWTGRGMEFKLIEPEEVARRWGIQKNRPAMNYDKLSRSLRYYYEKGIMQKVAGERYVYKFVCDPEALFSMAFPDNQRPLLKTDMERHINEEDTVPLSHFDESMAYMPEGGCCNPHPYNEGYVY
# How it was run: as §1
# ERF = target: T6, ERF (Homo sapiens, UniProt P50548 1-548)
# T6 sequence: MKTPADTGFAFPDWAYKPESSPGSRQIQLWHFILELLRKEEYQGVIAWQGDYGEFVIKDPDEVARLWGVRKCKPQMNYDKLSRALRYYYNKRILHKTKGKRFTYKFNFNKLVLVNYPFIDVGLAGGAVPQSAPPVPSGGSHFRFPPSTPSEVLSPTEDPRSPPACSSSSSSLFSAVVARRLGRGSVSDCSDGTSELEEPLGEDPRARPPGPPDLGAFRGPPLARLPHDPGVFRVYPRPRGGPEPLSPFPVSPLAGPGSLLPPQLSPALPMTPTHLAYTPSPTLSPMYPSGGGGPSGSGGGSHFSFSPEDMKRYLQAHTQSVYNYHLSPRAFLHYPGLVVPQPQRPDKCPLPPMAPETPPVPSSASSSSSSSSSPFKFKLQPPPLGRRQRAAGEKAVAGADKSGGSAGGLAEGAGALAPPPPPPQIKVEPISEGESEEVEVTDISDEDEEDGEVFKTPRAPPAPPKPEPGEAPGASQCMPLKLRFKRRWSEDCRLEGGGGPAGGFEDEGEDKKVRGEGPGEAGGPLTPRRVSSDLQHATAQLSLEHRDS
# How it was run: as §1
# ETV3L = target: T7, ETV3L (Homo sapiens, UniProt Q6ZN32 1-361)
# T7 sequence: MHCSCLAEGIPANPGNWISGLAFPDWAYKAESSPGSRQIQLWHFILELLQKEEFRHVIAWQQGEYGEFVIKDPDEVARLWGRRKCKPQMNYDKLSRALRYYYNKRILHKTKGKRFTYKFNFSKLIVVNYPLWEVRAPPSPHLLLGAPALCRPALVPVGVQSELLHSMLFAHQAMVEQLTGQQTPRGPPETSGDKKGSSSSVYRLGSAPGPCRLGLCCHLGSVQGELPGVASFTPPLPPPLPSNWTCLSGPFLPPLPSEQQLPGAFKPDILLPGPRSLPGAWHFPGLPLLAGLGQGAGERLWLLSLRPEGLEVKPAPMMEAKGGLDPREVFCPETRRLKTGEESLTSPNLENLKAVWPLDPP
# How it was run: as §1
# ETS2 = target: T8, ETS2 (Homo sapiens, UniProt P15036 1-469)
# T8 sequence: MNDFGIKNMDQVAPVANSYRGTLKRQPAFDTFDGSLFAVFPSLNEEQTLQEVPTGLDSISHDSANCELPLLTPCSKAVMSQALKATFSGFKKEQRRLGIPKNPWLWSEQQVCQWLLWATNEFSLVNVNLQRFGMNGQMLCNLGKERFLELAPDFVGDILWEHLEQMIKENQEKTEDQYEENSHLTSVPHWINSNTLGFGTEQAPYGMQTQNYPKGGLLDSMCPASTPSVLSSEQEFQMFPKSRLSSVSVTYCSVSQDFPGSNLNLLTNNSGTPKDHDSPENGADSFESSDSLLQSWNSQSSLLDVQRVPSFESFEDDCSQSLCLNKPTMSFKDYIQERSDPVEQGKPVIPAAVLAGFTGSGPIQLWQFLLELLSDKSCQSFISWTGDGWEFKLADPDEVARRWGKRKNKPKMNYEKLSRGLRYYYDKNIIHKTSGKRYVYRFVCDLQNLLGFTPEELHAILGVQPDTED
# How it was run: as §1
# SPDEF = target: T9, SPDEF (Homo sapiens, UniProt O95238 1-335)
# T9 sequence: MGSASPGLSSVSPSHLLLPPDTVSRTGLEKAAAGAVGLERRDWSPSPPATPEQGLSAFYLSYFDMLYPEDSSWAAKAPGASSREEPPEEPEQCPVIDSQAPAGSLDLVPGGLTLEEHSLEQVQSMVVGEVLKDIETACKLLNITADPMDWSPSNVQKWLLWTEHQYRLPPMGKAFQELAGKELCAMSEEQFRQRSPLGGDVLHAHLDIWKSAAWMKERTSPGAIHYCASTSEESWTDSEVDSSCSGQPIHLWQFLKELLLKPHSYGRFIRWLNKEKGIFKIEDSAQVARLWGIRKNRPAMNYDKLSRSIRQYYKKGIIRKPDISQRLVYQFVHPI
# How it was run: as §1
# ETV7 = target: T10, ETV7 (Homo sapiens, UniProt Q9Y603 1-341)
# T10 sequence: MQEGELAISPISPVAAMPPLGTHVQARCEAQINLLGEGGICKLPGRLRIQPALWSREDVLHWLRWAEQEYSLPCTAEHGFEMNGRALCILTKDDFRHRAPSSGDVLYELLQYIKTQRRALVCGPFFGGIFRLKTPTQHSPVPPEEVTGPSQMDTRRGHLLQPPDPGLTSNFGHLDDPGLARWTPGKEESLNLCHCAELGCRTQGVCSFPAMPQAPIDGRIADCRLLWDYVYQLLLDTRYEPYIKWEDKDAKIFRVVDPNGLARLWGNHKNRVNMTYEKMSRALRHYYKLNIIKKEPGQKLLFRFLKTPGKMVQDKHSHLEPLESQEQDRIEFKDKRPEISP
# How it was run: as §1
# ELF5 = target: T11, ELF5 (Homo sapiens, UniProt Q9UKW6-2 1-255)
# T11 sequence: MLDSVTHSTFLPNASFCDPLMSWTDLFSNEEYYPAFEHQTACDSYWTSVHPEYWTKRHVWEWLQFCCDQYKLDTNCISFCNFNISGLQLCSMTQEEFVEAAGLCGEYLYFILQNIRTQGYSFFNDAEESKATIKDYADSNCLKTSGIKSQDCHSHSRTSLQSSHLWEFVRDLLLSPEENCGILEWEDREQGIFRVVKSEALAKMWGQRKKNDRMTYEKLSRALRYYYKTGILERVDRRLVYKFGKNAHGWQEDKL
# How it was run: as §1
# ETV3 = target: T12, ETV3 (Homo sapiens, UniProt P41162-2 1-143)
# T12 sequence: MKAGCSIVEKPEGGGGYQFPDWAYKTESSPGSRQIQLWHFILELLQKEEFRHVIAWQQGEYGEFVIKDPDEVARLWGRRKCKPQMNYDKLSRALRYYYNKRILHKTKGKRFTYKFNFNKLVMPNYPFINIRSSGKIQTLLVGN
# How it was run: as §1
# ETV6 = ETV6 (Homo sapiens, UniProt P41212 1-452)
# Chain of ETV6 (P41212 whole entry): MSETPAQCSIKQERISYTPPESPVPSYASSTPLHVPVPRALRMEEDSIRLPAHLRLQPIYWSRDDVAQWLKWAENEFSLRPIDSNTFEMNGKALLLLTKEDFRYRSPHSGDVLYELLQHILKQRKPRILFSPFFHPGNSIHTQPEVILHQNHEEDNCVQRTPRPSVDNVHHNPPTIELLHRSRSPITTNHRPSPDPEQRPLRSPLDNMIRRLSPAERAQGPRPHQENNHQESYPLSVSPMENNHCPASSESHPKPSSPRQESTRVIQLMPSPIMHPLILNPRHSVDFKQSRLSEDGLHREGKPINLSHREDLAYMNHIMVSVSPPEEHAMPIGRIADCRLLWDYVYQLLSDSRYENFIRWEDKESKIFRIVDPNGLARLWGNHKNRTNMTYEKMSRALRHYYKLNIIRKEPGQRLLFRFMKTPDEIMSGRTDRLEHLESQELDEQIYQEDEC
# How it was run: as §1
Sequence,binding signal (FEV),binding signal (ETV5),binding signal (SPIC),binding signal (ELF4),binding signal (ELK4),binding signal (ETV2),binding signal (ELF3),binding signal (ETV1),binding signal (ERF),binding signal (ETV3L),binding signal (ETS2),binding signal (SPDEF),binding signal (ETV7),binding signal (ELF5),binding signal (ETV3),binding signal (ETV6)
ACACAC,"1.18 fold enrichment (6-mer frequency, TF over GST control)","1.15 fold enrichment (6-mer frequency, TF over GST control)","1.23 fold enrichment (6-mer frequency, TF over GST control)","1.21 fold enrichment (6-mer frequency, TF over GST control)","1.21 fold enrichment (6-mer frequency, TF over GST control)","1.33 fold enrichment (6-mer frequency, TF over GST control)","1.23 fold enrichment (6-mer frequency, TF over GST control)","1.17 fold enrichment (6-mer frequency, TF over GST control)","1.14 fold enrichment (6-mer frequency, TF over GST control)","1.15 fold enrichment (6-mer frequency, TF over GST control)","1.17 fold enrichment (6-mer frequency, TF over GST control)","1.14 fold enrichment (6-mer frequency, TF over GST control)","1.19 fold enrichment (6-mer frequency, TF over GST control)","1.16 fold enrichment (6-mer frequency, TF over GST control)","1.18 fold enrichment (6-mer frequency, TF over GST control)","1.21 fold enrichment (6-mer frequency, TF over GST control)"
ACGACA,"1.14 fold enrichment (6-mer frequency, TF over GST control)","1.11 fold enrichment (6-mer frequency, TF over GST control)","1.18 fold enrichment (6-mer frequency, TF over GST control)","1.22 fold enrichment (6-mer frequency, TF over GST control)","1.16 fold enrichment (6-mer frequency, TF over GST control)","1.1 fold enrichment (6-mer frequency, TF over GST control)","1.22 fold enrichment (6-mer frequency, TF over GST control)","1.18 fold enrichment (6-mer frequency, TF over GST control)","1.11 fold enrichment (6-mer frequency, TF over GST control)","1.12 fold enrichment (6-mer frequency, TF over GST control)","1.12 fold enrichment (6-mer frequency, TF over GST control)","1.26 fold enrichment (6-mer frequency, TF over GST control)","1.05 fold enrichment (6-mer frequency, TF over GST control)","1.18 fold enrichment (6-mer frequency, TF over GST control)","1.08 fold enrichment (6-mer frequency, TF over GST control)","1.22 fold enrichment (6-mer frequency, TF over GST control)"
